Bioassay records: PubChem, National Center for Advancing Translational Sciences (NCATS)
KinaseGlo FLuc: counter-screen: inhibitors of Kinase-Glo firefly luciferase; Kinase-Glo luciferase, ATP luminescence, 8 min; Potency, µM (highest dose often 38.3 µM), inactives show top-dose activity change, negative = inhibition, actives largely listed as inhibitors; actives 0.28% (n = 200,000); AID 1379; note: % is set by controls: 0 for no effect and ±100 for the full control effect; nearly all actives have a fitted effect of over 60% in size
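Compounds were added to a substrate mix at pH 7.2 (50 mM imidazole, 10 uM ATP, within the enzyme's linear range), followed by Kinase-Glo detection reagent; luminescence was measured after 8 minutes at ambient temperature.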
SMN2 splice up: increases expression of the SMN2 splice variant; HEK293 SMN2-luciferase splicing reporter, luminescence, 30-36 h; Potency, µM (titrated, usually from 46.1 µM), inactives show at the top dose activity change, positive = activation, usual class: activators; actives 2.8% (n = 210,000); AID 1458; note: % of control where 0% means no effect; nearly all actives have a fitted effect of over 55% in size
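HEK293 cells carry an SMN2 […]–luciferase reporter in which exon 7 inclusion puts luciferase in frame. Cells were plated 10-12 h before compound addition, then incubated 30-36 h at 37C. ONE-Glo luminescence was read; sodium butyrate at 4.5 mM final served as control.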
ELG1 genotoxic: induces genotoxicity in HEK293T cells with luciferase-tagged ELG1; HEK293T ELG1-luciferase reporter, luminescence, 16 h; Potency, µM (titrated, usually from 46 µM), for inactives: top-dose activity change, positive = activation, most hits filed as activators; actives 1.3% (n = 330,000); AID 504466; note: % of control where 0% means no effect; nearly all actives have a fitted effect of over 60% in size
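Genotoxicity was scored as increased ELG1-luciferase reporter signal, measured by ONE-Glo luminescence (30 min, room temperature). Compound or vehicle exposure of the HEK293T reporter cells lasted 16 hr at 37°C.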
FLuc modulator: inhibits or activates purified firefly luciferase, miR-21 counter-screen | purified FLuc, Km substrates, luminescence inhibition | Potency, µM (titrated, usually from 57.5 µM), for inactives: at the top dose activity change, negative = inhibition, hits mostly inhibitors | actives 6.9% (n = 360,000) | AID 588342;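 note: plate controls were vehicle for no effect and reference inhibitor for full effect; nearly all actives have a fitted effect of over 55% in size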
Target sequence (P08659 whole entry, looked up): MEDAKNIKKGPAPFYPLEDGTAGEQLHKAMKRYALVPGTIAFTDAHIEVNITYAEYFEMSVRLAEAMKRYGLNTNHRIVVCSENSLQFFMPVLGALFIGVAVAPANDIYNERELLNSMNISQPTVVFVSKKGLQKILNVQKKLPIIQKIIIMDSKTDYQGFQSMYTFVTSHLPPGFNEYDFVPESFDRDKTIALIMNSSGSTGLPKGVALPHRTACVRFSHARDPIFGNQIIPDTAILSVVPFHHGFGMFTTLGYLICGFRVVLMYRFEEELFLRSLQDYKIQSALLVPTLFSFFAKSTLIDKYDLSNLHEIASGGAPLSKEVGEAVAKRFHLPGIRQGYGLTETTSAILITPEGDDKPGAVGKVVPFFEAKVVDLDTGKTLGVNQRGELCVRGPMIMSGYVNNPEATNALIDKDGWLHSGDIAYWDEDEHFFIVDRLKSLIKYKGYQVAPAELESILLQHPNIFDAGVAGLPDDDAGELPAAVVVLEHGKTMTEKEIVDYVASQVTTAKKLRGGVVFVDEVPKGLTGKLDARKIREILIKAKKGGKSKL
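Purified P. pyralis luciferase, 10 nM final, with Km-level 10 uM D-luciferin and 10 uM ATP in 50 mM Tris acetate pH 7.5, 10 mM Mg acetate, 0.01% Tween-20, 0.05% BSA; 6-point qHTS titration about 60 µM downward; luminescence read.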
Rab9 prom act: activates the Rab9 promoter | Huh7 Rab9 promoter-luciferase reporter, luminescence, 24 h | Potency, µM (doses to about 9.22 µM), inactives show at the top dose activation, negative = inhibition, actives largely listed as activators | actives 2.8% (n = 320,000) | AID 485297; note: % of control where 0% means no effect; nearly all actives have a fitted effect of over 60% in size
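Cells were plated at 1500 per well in reduced-serum medium with 10% FBS and left 2 h. Compound in DMSO was then added for 24 h at 37 °C. Reporter signal was read by luminescence after 10 min with luciferase detection reagent.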
NPC1 prom act: activates the NPC1 promoter; Huh7 NPC1 promoter luciferase reporter, 24 h; Potency, µM (series often up to 9.22 µM), for inactives: at the top dose activation, usual class: activators; actives 2.4% (n = 320,000); note: % of control where 0% means no effect; nearly all actives have a fitted effect of over 60% in size
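In 1536-well qHTS, Huh7 cells harboring an NPC1 promoter–luciferase construct received compound for 24 h; activation was quantified by luminescence following luciferase reagent addition.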
Numbers without * were called inactive. In the library only some 7.5% were active in any assay of this set; here they are far more common. Calls come from the whole dose curve; as a rule, active = well fitted curve in the direction sought with a large enough effect; inconclusive = small, poorly fitted or top-dose-only effect, or another doubt; inactive = no such curve, though single readings can be large; an effect the other way counts as inactive or inconclusive. Potency is the fitted concentration of half-maximal effect.

How did CC1(C)CN=C(N(C(=O)Nc2ccccc2)c2ccccc2F)S1 do in these assays?
ELG1 genotoxic: 5%; FLuc modulator: -4%; Rab9 prom act: -2%; NPC1 prom act: -3%

How did CCOC(=O)Cc1csc(NC(=O)c2cccc(OC)c2)n1 do in these assays?
KinaseGlo FLuc: -1%; SMN2 splice up: -3%; ELG1 genotoxic: 3%; FLuc modulator: inconclusive; Rab9 prom act: 0%; NPC1 prom act: 4%

What do the screens show for `COc1ccc(C)cc1NC(=O)N(Cc1ccc(C)o1)C1CCN(C(C)=O)CC1`?
FLuc modulator: -1%

What do the screens show for `COc1cccc(NC(=O)CSc2nc3ccccc3nc2N2CCOCC2)c1`?
SMN2 splice up: 4µM*; ELG1 genotoxic: -5%; FLuc modulator: -15%; Rab9 prom act: 7%; NPC1 prom act: -4%

How did COc1ccc(-c2cc(C(=O)N3CCCCCC3)c3ccccc3n2)cc1 do in these assays?
ELG1 genotoxic: -1%; FLuc modulator: 6.7µM*; Rab9 prom act: 0%; NPC1 prom act: 0%

How did O=S(=O)(NCc1nc2cccnc2n1Cc1ccc(F)cc1)c1ccc(Cl)s1 do in these assays?
FLuc modulator: -8%

What do the screens show for `O=C(Nc1cccc(O)c1)c1noc2c1CCc1ccccc1-2`?
KinaseGlo FLuc: 14µM*; SMN2 splice up: inconclusive; ELG1 genotoxic: 1.2µM*; FLuc modulator: 0.48µM*; Rab9 prom act: inconclusive; NPC1 prom act: inconclusive

What do the screens show for `COc1ccc(-n2nnc3c(SCC(=O)NCC4CCCO4)ncnc32)cc1` (stereo not drawn)?
KinaseGlo FLuc: -9%; SMN2 splice up: 0%; ELG1 genotoxic: 2%; FLuc modulator: 11µM*; Rab9 prom act: -2%; NPC1 prom act: -4%

Results for COc1ccc(-c2nc(CSc3nnc(C)n4c3cc3sccc34)c(C)o2)cc1 ?
FLuc modulator: -8%

How did COc1ccc(-c2cn3nc(N4CCC(C(=O)NCc5cccc(Cl)c5)CC4)sc3n2)cc1 do in these assays?
FLuc modulator: 6%

What do the screens show for `CC(C)c1nc(-c2ccc([N+](=O)[O-])cc2)cs1`?
KinaseGlo FLuc: 0%; SMN2 splice up: 13%; ELG1 genotoxic: 8%; FLuc modulator: 17µM*; Rab9 prom act: 20%; NPC1 prom act: 11%

How did COCc1cc(C)nc2sc(C(=O)Nc3ccccc3O)c(N)c12 do in these assays?
SMN2 splice up: -11%; FLuc modulator: -1%

What do the screens show for `O=C(Nc1ccnc(-c2cccnc2)n1)c1cccs1`?
KinaseGlo FLuc: 3%; SMN2 splice up: 15%; ELG1 genotoxic: -3%; FLuc modulator: 2%; Rab9 prom act: -10%; NPC1 prom act: 6%

How did O=C(Nc1cccnc1)c1cc(-c2ccccc2O)on1 do in these assays?
ELG1 genotoxic: -2%; FLuc modulator: 1.3µM*; Rab9 prom act: -4%; NPC1 prom act: 0%

How did CCOC(=O)c1ccc(NC(=O)Cn2nc3c4ccccc4n(Cc4cccc(F)c4)cc-3c2=O)cc1 do in these assays?
FLuc modulator: 0%

What do the screens show for `Cc1ccc2c(=O)c(C(=O)c3ccc(Cl)cc3)cn(CC(=O)Nc3ccc4c(c3)OCCO4)c2n1`?
FLuc modulator: 3%

How did Cc1ccc2c(c1)N(C(=O)c1ccc(F)cc1)C(C)(C)CC2(C)c1ccccc1 (stereo not drawn) do in these assays?
SMN2 splice up: -6%; FLuc modulator: -2%

Results for CCc1nnc(NC(=O)CSc2nc3c(cc2C#N)CCCC3)s1 ?
KinaseGlo FLuc: 4%; SMN2 splice up: 5.6µM*; ELG1 genotoxic: inconclusive; FLuc modulator: 0.85µM*; Rab9 prom act: 0.5µM*; NPC1 prom act: 0.89µM*

What do the screens show for `COCCNc1c(-c2cc3ccc(C)c(C)c3[nH]c2=O)nc2ccccn12`?
KinaseGlo FLuc: -2%; ELG1 genotoxic: inconclusive; FLuc modulator: 3.4µM*; Rab9 prom act: 0.71µM*; NPC1 prom act: 2.5µM*

How did CC1CCCC(NC(=O)c2ccc3c(SCC(=O)O)c4c(nc3c2)CCC4)C1C (stereo not drawn) do in these assays?
ELG1 genotoxic: 1%; FLuc modulator: 17µM*; Rab9 prom act: -5%; NPC1 prom act: 0%
